Inconclusive results are not listed. Active and inactive are the calls of the source. Calls follow the shape of the dose curve; as a rule, active = well fitted curve in the direction sought with a large enough effect; inconclusive = small, poorly fitted or top-dose-only effect, or another doubt; inactive = no such curve, though single readings can be large; an effect the other way counts as inactive or inconclusive.
What was measured:
[1] = molecular target: Rap guanine nucleotide exchange factor 3 (Homo sapiens) (UniProt O95398); experiment: Confirmatory qHTS for antagonist of cAMP-regulated guanine nucleotide exchange factor 3 (EPAC1) (AID 1645880); details: EPAC1 Rap1B-BODIPY-GDP exchange, fluorescence; activity, negative = inhibition: at 115 µM (top of the series);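 also: plate controls were DMSO only for no effect and full effect of the ATA control for full effect; nearly all actives have a fitted effect of over 55% in size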
Rap guanine nucleotide exchange factor 3 (Homo sapiens), sequence (O95398 whole entry, looked up): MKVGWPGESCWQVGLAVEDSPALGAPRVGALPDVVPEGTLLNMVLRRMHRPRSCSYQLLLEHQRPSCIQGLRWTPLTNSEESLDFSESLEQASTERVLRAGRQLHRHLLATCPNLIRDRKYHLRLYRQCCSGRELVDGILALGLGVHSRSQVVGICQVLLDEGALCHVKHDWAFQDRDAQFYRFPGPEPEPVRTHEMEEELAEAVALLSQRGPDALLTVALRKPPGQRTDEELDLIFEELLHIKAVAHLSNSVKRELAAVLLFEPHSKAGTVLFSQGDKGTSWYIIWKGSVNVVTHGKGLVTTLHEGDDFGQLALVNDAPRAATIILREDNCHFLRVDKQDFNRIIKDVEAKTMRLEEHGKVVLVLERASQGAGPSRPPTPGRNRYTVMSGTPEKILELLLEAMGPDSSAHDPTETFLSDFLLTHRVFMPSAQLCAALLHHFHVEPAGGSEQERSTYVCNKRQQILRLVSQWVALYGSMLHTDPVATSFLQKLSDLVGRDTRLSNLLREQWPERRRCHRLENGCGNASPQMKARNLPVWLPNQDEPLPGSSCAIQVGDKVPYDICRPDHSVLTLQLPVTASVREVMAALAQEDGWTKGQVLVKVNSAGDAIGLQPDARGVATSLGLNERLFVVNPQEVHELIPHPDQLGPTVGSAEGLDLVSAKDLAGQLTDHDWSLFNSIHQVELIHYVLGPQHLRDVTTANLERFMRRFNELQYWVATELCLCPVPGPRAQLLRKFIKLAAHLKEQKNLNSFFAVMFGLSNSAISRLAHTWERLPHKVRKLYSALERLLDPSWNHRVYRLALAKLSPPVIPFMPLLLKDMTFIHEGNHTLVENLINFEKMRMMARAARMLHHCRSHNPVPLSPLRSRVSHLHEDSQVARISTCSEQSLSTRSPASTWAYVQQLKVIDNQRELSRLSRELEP
Procedure, shortened: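 Nucleotide exchange uses 100 nM EPAC1, 250 nM RAP1B-BODIPY-GDP and 50 uM GDP, with compounds in a concentration-titration series. After 5 min at room temperature, fluorescence (480 nm ex/540 nm em) is read every 5 min for 30 min. Data are normalized to control ATA and DMSO.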

[2] = molecular target: Rap guanine nucleotide exchange factor 3 (Homo sapiens) (UniProt O95398); experiment: Confirmatory qHTS for agonist of cAMP-regulated guanine nucleotide exchange factor 3 (EPAC1) (AID 1645881); also: nearly all actives have a fitted effect of over 75% in size; also: potency is read from the fitted curve at half-maximal effect;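 as to activation: EPAC1 catalysed release of BODIPY-GDP from Rap1B seen as fluorescence loss; 100% = effect of cAMP agonist control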
[3] = molecular target: Rap guanine nucleotide exchange factor 3 (Homo sapiens) (UniProt O95398); experiment: Counterscreen qHTS for antagonist of cAMP-regulated guanine nucleotide exchange factor 3 (EPAC1) (AID 1645888);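 also: fluorescence loss as bound BODIPY-GDP is released from Rap1B; % of control where 0% means no effect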
Procedure, shortened: (§1)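 Rap1B-BODIPY-GDP 250 nM + GDP 50 uM; cpds 7-pt, final 9.74 nM–152 uM (activator mode) or from 7.32 nM upwards (inhibitor mode); RT; FI 480/540 nm at 5 and 30 min, then ± cAMP, reread.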

[4] = molecular target: Rap guanine nucleotide exchange factor 3 (Homo sapiens) (UniProt O95398); experiment: Counterscreen qHTS for agonist of cAMP-regulated guanine nucleotide exchange factor 3 (EPAC1) (AID 1645889); also: nearly all actives have a fitted effect of over 40% in size; also: potency is read from the fitted curve at half-maximal effect; as to activation: % of control where 0% means no effect
Procedure, shortened: as §1

COC(=O)c1ccc2nc(C3CCCCC3)c(Cc3ccccc3)n2c1
inactive: Potency [1] | Potency [2] | activity change, negative = inhibition [3] 6.26% [at 30.8 µM] | activation [4] 9.29% [at 30.8 µM]

C=CCSc1nc2ccccc2c(=O)n1Cc1ccccc1
inactive: Potency [1] | Potency [2] | activity change, negative = inhibition [3] 17.3% [at 30.8 µM] | activation [4] 7.4% [at 30.8 µM]

COC(=O)c1ccccc1C(=O)c1c(C)cc(C)cc1C
inactive: Potency [1] | Potency [2] | activity change, negative = inhibition [3] 4.03% [at 30.8 µM] | activation [4] 0.931% [at 30.8 µM]

Cc1ccc2cccc(Oc3nnnn3-c3ccccc3)c2n1
inactive: Potency [1] | Potency [2] | Potency [3] | Potency [4]

COCCN(CCOC)Cc1cc(=O)oc2cc(C)cc(C)c12
inactive: Potency [1] | Potency [2] | Potency [3] | Potency [4]

Cc1ccc(-c2nn3cnnc3c3ccccc23)cc1C
inactive: Potency [1] | Potency [2] | activity change, negative = inhibition [3] -44.9% [at 30.8 µM] | activation [4] 5.84% [at 30.8 µM]

Cc1cccc2c1NC(=O)C2(O)N1CCCC(C)C1 (stereo not given)
inactive: Potency [1] | Potency [2] | Potency [3] | Potency [4]

COc1ccc(NS(=O)(=O)c2ccc(S(=O)(=O)N3CCCC3)cc2)cc1
inactive: Potency [1] | Potency [2] | activity change, negative = inhibition [3] -8.86% [at 30.8 µM] | activation [4] 24.5% [at 30.8 µM]

CC(C)CN(C(=O)c1ccco1)c1nc2ccccc2s1
inactive: Potency [1] | Potency [2] | Potency [3] | Potency [4]

COc1ccc(N2C(=O)CSC2c2ccccc2F)c(OC)c1 (stereo not given)
inactive: Potency [1] | Potency [2] | Potency [3] | Potency [4]

O=C(Cc1c(F)cccc1Cl)Nc1ccc(S(=O)(=O)Nc2nccs2)cc1
inactive: Potency [1] | Potency [2] | activity change, negative = inhibition [3] 4.41% [at 30.8 µM] | activation [4] 17.6% [at 30.8 µM]

COc1ccc(S(=O)(=O)N2CCCC2)c(Cl)c1Cl
inactive: Potency [1] | Potency [2] | activity change, negative = inhibition [3] 12.2% [at 30.8 µM] | activation [4] 0.265% [at 30.8 µM]

COC(=O)c1ccc2nc(-c3ccc(Cl)cc3)c(CC3CCCCC3)n2c1
inactive: Potency [1] | Potency [2] | Potency [3] | Potency [4]

C=C1SC(Nc2c(C)cc(C)cc2C)=NC12CCCCC2
inactive: Potency [1] | Potency [2] | Potency [3] | Potency [4]

O=C(O)CCCN1C(=O)/C(=C/c2cn(-c3ccccc3)nc2-c2cccs2)SC1=S
active: Potency [2] 112 µM | Potency [4] 15.8 µM
inactive: Potency [1] | Potency [3]
